# Bioassay records as filed in PubChem.
# NPC1 promoter act: activates the NPC1 promoter; 2.4% of 320,000 active; Potency, µM (titrated, usually from 9.22 µM), for the others: at the top dose activation, most hits filed as activators; AID 485313; Huh7 NPC1 promoter luciferase reporter, 24 h; also: % of control where 0% means no effect; nearly all actives have a fitted effect of over 60% in size
#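 NPC1 promoter–luciferase Huh7 cells; 24 h compound; luminescence.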
# ELG1 genotoxic: inducers of genotoxicity in HEK293T ELG1-luciferase cells. Potency, µM (highest dose often 46 µM), inactives show at the highest dose activity change, positive = activation, usual class: activators. AID 504466. HEK293T ELG1-luciferase reporter, luminescence, 16 h. 1.3% of 330,000 active; also: % of control where 0% means no effect; nearly all actives have a fitted effect of over 60% in size
#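 Quantitative HTS format in 1536-well plates. HEK293T ELG1-luciferase reporter cells receive test compound and are incubated 16 hr at 37 °C, 5% CO2; ONE-Glo added, 30 min room temperature, then luminescence read.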
# Luc counter: counter-screen: inhibitors of Kinase-Glo firefly luciferase; Kinase-Glo luciferase, ATP luminescence, 8 min; Potency, µM (top dose mostly 38.3 µM), without a hit: at the highest dose activity change, negative = inhibition, actives largely listed as inhibitors; 0.28% of 200,000 active; AID 1379; also: % is scaled to controls: 0 for no effect and ±100 for the full control effect; nearly all actives have a fitted effect of over 60% in size
#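 Substrate mix (final 50 mM imidazole pH 7.2, 50 mM KCl, 7 mM MgCl2, 10 uM ATP, 0.01% Tween 20, 0.05% BSA) plus pin-tool compound, then Kinase-Glo detection mix; 8 min ambient, luminescence read.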
# FLuc modulator: counter-screen for miR-21 project: firefly luciferase inhibitors or activators; AID 588342; 6.9% of 360,000 active; Potency, µM (titrated, usually from 57.5 µM), for the others: top-dose activity change, negative = inhibition, actives largely listed as inhibitors; P08659; purified FLuc, Km substrates, luminescence inhibition;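 also: plate controls were vehicle for no effect and reference inhibitor for full effect; nearly all actives have a fitted effect of over 55% in size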
# Target sequence (P08659 whole entry, looked up): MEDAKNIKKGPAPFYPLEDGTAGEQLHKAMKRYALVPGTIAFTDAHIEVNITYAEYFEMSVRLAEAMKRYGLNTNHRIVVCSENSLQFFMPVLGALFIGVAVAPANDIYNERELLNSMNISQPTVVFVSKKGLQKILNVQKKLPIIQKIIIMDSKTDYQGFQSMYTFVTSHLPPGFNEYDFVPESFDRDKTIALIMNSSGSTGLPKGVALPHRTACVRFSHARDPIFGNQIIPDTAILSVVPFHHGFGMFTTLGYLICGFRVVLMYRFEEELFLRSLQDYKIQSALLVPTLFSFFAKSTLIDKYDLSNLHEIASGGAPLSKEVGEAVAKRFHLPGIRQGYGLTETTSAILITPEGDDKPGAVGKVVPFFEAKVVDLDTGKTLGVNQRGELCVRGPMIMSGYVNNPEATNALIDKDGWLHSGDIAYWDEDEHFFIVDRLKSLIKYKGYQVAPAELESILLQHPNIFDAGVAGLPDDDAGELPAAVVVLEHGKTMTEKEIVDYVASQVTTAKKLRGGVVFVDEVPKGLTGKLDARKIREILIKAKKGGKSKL
#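 Purified P. pyralis luciferase, 10 nM final, with Km-level 10 uM D-luciferin and 10 uM ATP in 50 mM Tris acetate pH 7.5, 10 mM Mg acetate, 0.01% Tween-20, 0.05% BSA; 6-point qHTS titration about 60 µM downward; luminescence read.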
# Rab9 promoter act: activators of Rab9 promoter | Huh7 Rab9 promoter-luciferase reporter, luminescence, 24 h | Potency, µM (series often up to 9.22 µM), without a hit: top-dose activation, negative = inhibition, usual class: activators | 2.8% of 320,000 active; also: % of control where 0% means no effect; nearly all actives have a fitted effect of over 60% in size
#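 Measured in stably transfected Huh7 cells bearing a Rab9 promoter–luciferase construct: 24 h compound treatment at 37 °C, followed by luminescence detection.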
# SMN2 splice enh: enhancers of SMN2 splice variant expression. AID 1458. 2.8% of 210,000 active. Potency, µM (highest dose often 46.1 µM), for inactives: at the highest dose activity change, positive = activation, actives largely listed as activators. HEK293 SMN2-luciferase splicing reporter, luminescence, 30-36 h; also: % of control where 0% means no effect; nearly all actives have a fitted effect of over 55% in size
#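 qHTS luciferase splicing reporter: luminescence rises when SMN2 exon 7 is included in transfected HEK293 cells. Compound exposure lasted 30-36 h at 37C, with 4.5 mM final sodium butyrate as control, followed by a ONE-Glo read.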
# Starred values were filed as active, the others as inactive; ? = inconclusive; / = not tested or not shown; [ ] = remark or other dose. Only some compounds are listed: those with a hit (about 7.3% of all), similar ones and a draw of the others. Calls follow the shape of the dose curve; as a rule, active = well fitted curve in the direction sought with a large enough effect; inconclusive = small, poorly fitted or top-dose-only effect, or another doubt; inactive = no such curve, though single readings can be large; an effect the other way counts as inactive or inconclusive. Potency is read from the fitted curve at half-maximal effect.
SMILES,NPC1 promoter act,ELG1 genotoxic,Luc counter,FLuc modulator,Rab9 promoter act,SMN2 splice enh
CCc1cc2c(=O)c(-c3nc4ccccc4n3C)c(C)oc2c(CN(CC)CC)c1O,1%,-3%,-2%,5%,2%,4%
c1ccc(C2=NN(c3ccccc3)CC2)cc1,2.8µM*,?,/,3.4µM*,3.5µM*,/
COC(=O)CSc1nc2cc(C)ccc2cc1C#N,1.6µM*,?,1%,13µM*,1.4µM*,18µM*
O=C(Nc1ccc(CN2CCCCC2)cc1)Nc1ccccc1Cl,22%,17%,1%,17µM*,28%,?
CCOc1ccc(-c2cc(C(=O)NCc3ccc(C)cc3)c3ccccc3n2)cc1,/,/,/,-14%,/,/
C(=C\c1cc(/C=C/c2ccccc2)ncn1)/c1ccccc1,7%,?,2%,12µM*,10%,-5%
O=C(Nc1nnc(SCC(=O)N2CCCCC2)s1)c1ccc(F)cc1F,15%,12%,/,8.5µM*,18%,/
O=C(O)c1ccc(/C=N/NC(=O)C(O)(c2ccccc2)c2ccccc2)cc1,-4%,2%,/,5%,0%,/
COC(=O)Nc1nc2ccc(SC(C)C)cc2[nH]1,20%,5.8µM*,-3%[17.1 µM],?,16%,?
Cc1cccn2c(=O)c(/C=C(\C#N)C(=O)NC3CCS(=O)(=O)C3)c(N3CCC(C(N)=O)CC3)nc12 (stereo not drawn),0%,0%,-2%,-1%,-2%,-8%
N#CC1=C(N)C(C#N)(C#N)C(c2cccnc2)C2CN(C(=O)OCc3ccccc3)CC=C12 (stereo not drawn),-3%,0%,1%,4%,1%,-15%
Cc1cc(/C=C(/C#N)c2nc3ccccc3[nH]2)c(C)n1-c1cccc([N+](=O)[O-])c1,10%,-1%,-5%,5.4µM*,5%,-17%
c1ccc(OCc2nc(-c3ccccc3)no2)cc1,?,15µM*,1%,27µM*,?,?
Cc1cc(NC(=O)c2cc(-c3ccc(OC(C)C)cc3)nc3ccccc23)no1,19%,6%,/,3µM*,19%,/
CC(C(=O)N1CCCCC1)N(C)CC(=O)Nc1ccc(Cl)cc1 (stereo not drawn),-4%,-3%,-1%,4%,8%,-13%
O=C1c2ccccc2NC(c2cnc3ccccc3n2)N1O (stereo not drawn),1.3µM*,?,-17%,2.4µM*,0.89µM*,11µM*
CNC(=O)c1cc(C(=O)c2ccc(C(F)(F)F)cc2)c[nH]1,20%,?,/,?,19%,/
COc1cc(-c2c(-c3ccsc3)sc3ccccc23)cc(OC)c1OC,1%,-1%,/,0%,-2%,/
CN1C(=O)/C(=C/c2cc3c(cc2Br)OCO3)NC1=S,-18%,4%,-5%,-6%,0%,-18%
COc1ccc(OCC(=O)NNC(=S)NC(=O)C2CC2)cc1,-4%,-3%,/,?,-2%,/
O=C(/C=C/c1c(F)cccc1Cl)c1ccc(F)cc1,1%,2%,?,6.7µM*,13%,-72%
Cc1ccnc(NC(=O)c2cc3ccccc3o2)c1,1.3µM*,?,/,0.27µM*,?,/
N#Cc1nc(-c2cccc3ccccc23)oc1N1CCCCC1,?,16%,11%,?,?,8%
CCOc1ccc(-c2cn3nc(CC(C)C)sc3n2)cc1,/,/,/,2.7µM*,/,17%
O=C(Nc1cccc(NC(=O)c2cccs2)c1)c1cccnc1,-1%,-7%,-2%,?,-1%,3%
SMILES,NPC1 promoter act,ELG1 genotoxic,Luc counter,FLuc modulator,Rab9 promoter act,SMN2 splice enh
CC(=O)c1sc(NC(=O)c2ccccc2F)nc1C,1.4µM*,2.9µM*,10µM*,4.8µM*,0.45µM*,3.2µM*
Cc1sc2nc(SCC(=O)Nc3ccc(S(=O)(=O)NCCCC(=O)O)cc3)[nH]c(=O)c2c1C,-6%,0%,/,17µM*,-12%,/
COc1cc2c(cc1OC)CN(CC(=O)Nc1ccc3c(c1)OCO3)CC2,0%,1%,-3%,3%,-2%,15%
COc1cc(NC(=O)/C=C/c2ccccc2)c(C(=O)O)cc1OC,4%,15%,/,6µM*,7%,/
Cn1cnnc1SCc1nc(N)nc(Nc2ccccc2)n1,?,?,-2%,?,?,5%
CC/C(=C\C(=O)c1ccncc1)Nc1ccc(O)cc1,3%,-6%,-3%,?,4%,-18%
CCNC(=S)NNC(=O)c1csc(C(C)C)c1,22%,14%,-4%,-23%,?,11µM*
COc1ccc(/C=N/NC(=O)c2nn(-c3ccc(Cl)cc3)c(=O)c3c(N)scc23)cc1,1%,6%,-4%,?,0%,-2%
Cc1nn2cc(-c3ccc(Cl)cc3)nc2s1,0.32µM*,0.52µM*,-9%,1.2µM*,0.32µM*,3.5µM*
COc1ccc(S(=O)(=O)N2CCc3ccccc3C2)cc1C(=O)O,2%,-1%,/,3%,0%,/
O=c1c2ccccc2nc(/C=C/c2ccc(Cl)cc2)n1CCO,-3%,2%,/,-4%,-1%,/
COc1ccc(OCCC(=O)N2CCCCC2)cc1,30%,11%,0%,?,29%,18µM*
CC1C/C(=N\NC(N)=S)c2cc(Cl)ccc2S1 (stereo not drawn),0%,-1%,/,1%,-9%,/
COc1ccccc1C(=O)Nc1ccc(NC(=O)C2CCCCC2)nc1,-3%,0%,/,?,7%,/
COC(=O)N/N=C(\C)c1ccco1,-2%,-9%,-4%,-2%,3%,-1%
CN1CCN(c2ccc(NC(=O)c3cccc(OCc4ccccc4)c3)cc2)CC1,19%,30%,-1%,7.6µM*,20%,-14%
O=C(NCCCN1CCOCC1)c1cc(-c2ccc(Cl)s2)nc2ccccc12,-1%,-8%,/,-15%,0%,/
CC(=O)Nc1ccc(C(=O)Nc2cc(C)on2)cc1,5%,11%,/,-4%,10%,/
COc1ccc(/C=N/NC2=NS(=O)(=O)c3ccccc32)cc1,-4%,4%,/,?,-3%,/
CN1CCN(c2ccccc2NC(=O)c2ccccc2F)CC1,-1%,-2%,/,1%,2%,/
O=C(NCC(=O)N1CCCCC1)c1ccc(Cl)cc1Cl,?,16µM*,-3%,19µM*,4µM*,?
COC(=O)NC1(C(F)(F)F)C(=O)NC(C)=C1C(=O)OC (stereo not drawn),1%,0%,1%,2%[2.3 µM],-3%,?
CCOC(=O)c1c(C)[nH]c(C(=O)OCc2ccc(F)cc2)c1C,2.2µM*,15µM*,/,4.8µM*,1.6µM*,/
Clc1ccc(-c2nnc(-c3ccccc3Cl)o2)cc1,0.63µM*,?,/,1.2µM*,0.45µM*,/
COc1ccccc1/C=N/NC(=O)c1cccc(OC(F)(F)C(F)F)c1,-1%,1%,2%,12µM*,-2%,19%
